# An excerpt weighted towards active compounds, which were near 10% of everything screened.
# JMJD2A Tudor – inhibitors of human JMJD2A Tudor domain; O75164; AlphaScreen JMJD2A-Tudor / H3K4me3 peptide binding; Potency, µM (highest dose often 114 µM), actives largely listed as inhibitors; 390,000 compounds, 4.4% hits; AID 504339; further: nearly all actives have a fitted effect of over 50% in size
# GLS inhibitor – blocks human kidney-isoform glutaminase activity | O94925 | 410,000 compounds, 0.21% hits | AID 624170 | GLS enzymatic activity, qHTS titration | Potency, µM (top dose mostly 45.5 µM), hits mostly inhibitors
#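 hKGA in 45 mM KH2PO4 (pH 8.2), 0.02% Tween-20 with compound, then 1mM L-Glutamine (stock as added) plus glutamate oxidase/HRP/Amplex red coupling mix. Fluorescence read initially and after 30 min at RT; signal change reflects glutamate formation.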
# BAZ2B inh – BAZ2B (human) inhibition; Q9UIF8; AlphaScreen BAZ2B-H3K14Ac peptide displacement; Potency, µM (highest dose often 114 µM), actives largely listed as inhibitors; 360,000 compounds, 4.4% hits; further: nearly all actives have a fitted effect of over 60% in size
# Target sequence (Q9UIF8 whole entry, looked up): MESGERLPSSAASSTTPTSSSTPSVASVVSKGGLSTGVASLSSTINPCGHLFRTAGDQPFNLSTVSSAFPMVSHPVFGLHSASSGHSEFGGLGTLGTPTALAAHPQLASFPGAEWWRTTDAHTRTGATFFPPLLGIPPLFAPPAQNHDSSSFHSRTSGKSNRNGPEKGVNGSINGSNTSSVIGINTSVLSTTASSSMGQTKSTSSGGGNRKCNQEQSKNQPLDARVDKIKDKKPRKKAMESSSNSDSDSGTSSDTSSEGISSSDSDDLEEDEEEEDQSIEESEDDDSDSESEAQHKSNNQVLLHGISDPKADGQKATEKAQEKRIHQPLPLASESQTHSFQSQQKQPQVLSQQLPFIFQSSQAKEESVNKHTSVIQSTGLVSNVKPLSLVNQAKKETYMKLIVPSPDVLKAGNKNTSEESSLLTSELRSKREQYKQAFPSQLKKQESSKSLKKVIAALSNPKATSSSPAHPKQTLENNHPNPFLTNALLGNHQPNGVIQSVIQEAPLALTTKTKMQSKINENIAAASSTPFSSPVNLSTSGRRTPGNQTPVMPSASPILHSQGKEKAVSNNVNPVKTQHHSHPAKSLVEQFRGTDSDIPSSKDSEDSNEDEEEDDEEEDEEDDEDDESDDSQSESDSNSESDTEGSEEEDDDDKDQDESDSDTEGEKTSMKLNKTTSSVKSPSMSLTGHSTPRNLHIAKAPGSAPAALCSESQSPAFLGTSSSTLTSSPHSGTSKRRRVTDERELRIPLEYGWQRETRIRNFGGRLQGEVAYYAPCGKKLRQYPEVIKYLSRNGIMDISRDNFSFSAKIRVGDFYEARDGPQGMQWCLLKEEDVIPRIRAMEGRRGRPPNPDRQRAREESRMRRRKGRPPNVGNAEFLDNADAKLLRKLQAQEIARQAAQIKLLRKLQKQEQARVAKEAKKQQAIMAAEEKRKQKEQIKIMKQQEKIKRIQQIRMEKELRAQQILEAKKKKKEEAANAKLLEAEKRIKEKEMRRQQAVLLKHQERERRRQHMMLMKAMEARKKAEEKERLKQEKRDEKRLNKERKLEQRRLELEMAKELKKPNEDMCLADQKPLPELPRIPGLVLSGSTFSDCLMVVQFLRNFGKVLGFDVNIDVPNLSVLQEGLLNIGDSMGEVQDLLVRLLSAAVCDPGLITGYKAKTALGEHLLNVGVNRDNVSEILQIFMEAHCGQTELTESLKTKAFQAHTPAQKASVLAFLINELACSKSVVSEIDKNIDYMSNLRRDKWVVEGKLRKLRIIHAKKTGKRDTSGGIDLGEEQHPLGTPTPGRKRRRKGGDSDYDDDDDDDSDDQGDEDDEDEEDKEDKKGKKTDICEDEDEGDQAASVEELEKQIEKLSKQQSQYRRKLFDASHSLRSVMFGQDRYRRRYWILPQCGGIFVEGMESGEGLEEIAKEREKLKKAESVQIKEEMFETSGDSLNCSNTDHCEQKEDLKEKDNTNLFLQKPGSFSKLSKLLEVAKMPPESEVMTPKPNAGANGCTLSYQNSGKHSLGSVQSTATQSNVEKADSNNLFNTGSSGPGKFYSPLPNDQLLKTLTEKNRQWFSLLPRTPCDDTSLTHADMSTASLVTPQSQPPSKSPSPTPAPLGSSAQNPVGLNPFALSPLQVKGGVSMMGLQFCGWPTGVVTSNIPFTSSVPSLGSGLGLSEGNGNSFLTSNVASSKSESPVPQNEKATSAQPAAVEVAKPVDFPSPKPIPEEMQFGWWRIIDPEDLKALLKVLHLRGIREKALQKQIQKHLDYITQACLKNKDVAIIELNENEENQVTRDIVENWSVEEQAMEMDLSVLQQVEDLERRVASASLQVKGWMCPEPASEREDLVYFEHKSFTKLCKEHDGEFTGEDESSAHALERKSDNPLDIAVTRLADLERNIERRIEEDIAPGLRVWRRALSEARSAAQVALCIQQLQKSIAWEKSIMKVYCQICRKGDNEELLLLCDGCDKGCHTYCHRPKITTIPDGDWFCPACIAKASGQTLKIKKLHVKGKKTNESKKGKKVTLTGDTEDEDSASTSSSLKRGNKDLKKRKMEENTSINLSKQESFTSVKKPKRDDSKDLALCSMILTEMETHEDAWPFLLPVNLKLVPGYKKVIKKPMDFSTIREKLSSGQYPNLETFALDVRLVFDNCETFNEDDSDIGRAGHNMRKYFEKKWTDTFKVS
#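 AlphaScreen luminescence quantifies BAZ2B engagement of H3K14Ac peptide; the protein and biotinylated peptide are both at 50 nM final, buffer PBS pH 7.4 with 0.01% Tween-20, all steps at room temperature.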
# G9a inh – G9a (human) methyltransferase inhibition; G9a H3K9 monomethylation, AlphaScreen, 2 h; 350,000 compounds, 8.8% hits; Potency, µM (series often up to 102 µM), actives largely listed as inhibitors; AID 504332; further: nearly all actives have a fitted effect of over 75% in size
#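 AlphaScreen read-out: biotin-H3K9 peptide (500 nM) methylation by 20 nM enzyme with 20 uM SAM, 2 h at room temperature after 15 min compound preincubation; anti-monomethyl H3K9 antibody plus donor/acceptor beads, 10 min dark.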
# HP1b chromo inh – inhibitors of HP1-beta chromodomain binding to methylated histone tails | P83916 | AlphaScreen HP1-beta / biotin-H3K9me3 peptide binding | Potency, µM (top dose mostly 114 µM), actives largely listed as inhibitors | 390,000 compounds, 0.56% hits; further: nearly all actives have a fitted effect of over 70% in size
#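 HP1-beta protein (50 nM final) preincubated 30 min at room temperature with biotinylated H3(1-18)K9me3 peptide (50 nM) in PBS pH 7.4, 0.01% Tween-20, then compound added for 30 min. AlphaScreen streptavidin donor/nickel chelate acceptor beads (10 ug/mL final), 30 min dark, luminescence read.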
# Hits are given with their value; n = inactive; u = inconclusive; x = no result shown; [ ] = remark or other dose. The call rests on the fitted dose curve; in most records, active means well fitted curve in the direction sought with a large enough effect; inconclusive means small, poorly fitted or top-dose-only effect, or another doubt; inactive means no such curve, though single readings can be large; an effect the other way counts as inactive or inconclusive.
SMILES,JMJD2A Tudor,GLS inhibitor,BAZ2B inh,G9a inh,HP1b chromo inh
CN(C)c1ccc(/C=C2\C(=O)NC(=O)N(Cc3ccc(F)cc3)C2=O)cc1,n,n,n,x,n
O=C1NC(=S)NC(=O)C1=Cc1ccc(OCC(=O)N2CCCC2)cc1,45µM,u,u,14µM,u
Cc1ccc(C=C2C(Cl)=C(Cl)C(Cl)=C2Cl)cc1,14.1µM,n,20µM,8.91µM,15.8µM
Cc1ccc(N2C(=O)NC(=O)/C(=C/c3ccc(-c4ccc(C(=O)O)c(Cl)c4)o3)C2=O)cc1,n,11µM,u,10µM,n
NC(=O)OCCCc1ccccc1,n,n,x,n,n
COc1ccc(-n2nnnc2C(CCc2ccccc2)N2CCC3(CC2)C(=O)NCN3c2ccccc2)cc1 (centres undefined),x,n,x,x,x
Cc1ccccc1N1C(=O)NC(=O)/C(=C\c2cnn(-c3ccccc3)c2)C1=O,n,u,n,u,n
Cc1ccc2n1Cc1cnnn1-c1ccccc1-2,x,n,x,x,x
Cn1c(=O)c2c(nc(N/N=C/c3c(O)n(C4CCCCC4)c(=S)[nH]c3=O)n2C)n(C)c1=O,79µM,u,50µM,22µM,u
NC(N)=Nc1ccc2[nH]c3c(c2c1)C[C@@]1(O)[C@H]2Cc4ccc(O)c5c4[C@@]1(CCN2CC1CC1)C3O5 (some centres undefined),n,n,x,x,n
CCOc1cc(C=C2C(=O)NC(=O)NC2=O)ccc1OS(=O)(=O)c1ccccc1,79µM,n,n,22µM,n
O=c1[nH]c(=S)n(C2CC2)c(O)c1C=NCc1ccc(F)cc1,n,n,n,n,n
CC(N)(COP(=O)(O)Oc1ccccc1)C(=O)O (centres undefined),x,x,x,n,x
CCOC(=O)C1(c2ccccc2)CCN(CCC(=O)Nc2cccc(Br)c2)CC1,n,n,n,n[0.501 µM],n
CN1C(=O)C(Cc2ccsc2)C(=O)N(C)C1=O,n,n,n,11.2µM,n
CCCCC(=O)N/N=C/c1c(O)n(CCc2ccc(OC)c(OC)c2)c(=O)[nH]c1=O,n,n,50µM,u,n
Cc1cc(/C=C2\C(=O)NC(=O)N(Cc3ccccc3)C2=O)c(C)n1-c1ccc(Cl)c(C(=O)O)c1,45µM,10µM,32µM,13µM,n
CCc1nn2c(=O)cc(N3CCN(C)CC3)nc2s1,n,x,x,x,x
COc1cc(C=C2C(=O)NC(=O)NC2=O)ccc1OS(=O)(=O)c1ccccc1[N+](=O)[O-],32µM,n,50µM,10µM,u
CCN1C(=O)c2ccccc2Sc2ccc(NC(=O)c3ccc(C)c(F)c3)cc21,u,n,n,n,n
CC(C)NC(=O)N1CCC2(CC1)CCN(C(=O)Oc1ccccc1)CC2,x,x,x,n[12.7 µM],x
O=C1NC(=O)N(Cc2ccccc2Cl)C(=O)/C1=C/c1cccs1,n,n,x,11.2µM,n
CCC(=NCCN1CCOCC1)c1c(O)n(C2CCCCC2)c(=O)[nH]c1=O,n,n,n,35µM,n
Cc1cc(/C=C2\C(=O)NC(=O)N(Cc3ccccc3Cl)C2=O)c(C)n1-c1ccc(C(=O)O)cc1,u,n,50µM,25µM,71µM
CC(=O)N1CCN(c2ccc(OC[C@@H]3CO[C@@](Cn4ccnc4)(c4ccc(Cl)cc4Cl)O3)cc2)CC1,x,n,x,u,x
SMILES,JMJD2A Tudor,GLS inhibitor,BAZ2B inh,G9a inh,HP1b chromo inh
CN1C(=O)NC(=O)/C(=C\C=C\c2ccccc2[N+](=O)[O-])C1=O,u,n,u,7.94µM,u
COc1ccc2c(c1OC)C(=O)OC2c1c(O)n(Cc2ccc(F)cc2)c(=O)[nH]c1=O (centres undefined),79µM,n,u,n[12.7 µM],n
O=C1NC(=O)C(=Cc2cc(Cl)ccc2OCc2ccc(C(=O)O)cc2)C(=O)N1,n,n,n,31.6µM,n
O=C(N/N=C/c1c(O)n(CCC2=CCCCC2)c(=S)[nH]c1=O)c1ccccc1,u,n,n,u,n
CC(C)Oc1cccc(NC(=O)c2ccccc2C(F)(F)F)c1,x,n,x,x,x
O=C1NC(=O)N(Cc2ccccc2)C(=O)/C1=C/c1cnc(-c2ccccc2)nc1,79µM,n,n,10µM,n
CC1(C)N(O)C2CCCCC2N1O (centres undefined),2.8µM,n,n,8.9µM,n
Cc1ccc(CN(Cc2ccccc2)C(=S)NCC(=O)N2CCC3(CC2)OCCO3)o1,n,n,u,50µM,n
Cc1cccc(C)c1OCc1n[nH]c(=S)n1N,18µM,n,u,1.8µM,n
Cc1c(CCC(=O)N2CCCCC2)c(=O)oc2cc3occ(C(C)(C)C)c3cc12,u,n,n,n,n
C=CCn1c(O)c(C(CC)=NCCCO)c(=O)[nH]c1=O,n,n,n,n,n
O=C1NC(=O)N(Cc2ccc(F)cc2)C(=O)/C1=C/c1cccs1,n,n,79.4µM,3.98µM,n
CC(C)c1ccc(N=Cc2c(O)n(C3CC3)c(=S)[nH]c2=O)cc1,n,n,n,u,n
CCCCN1C(=O)NC(=O)/C(=C/c2cnc(SC)nc2)C1=O,u,n,n,10µM,n
CCOC(=O)c1ccc2c(c1)N(CC)C(=O)c1ccccc1S2,n,n,n,44.7µM,n
O=c1[nH]c(O)c(N=Nc2cc([N+](=O)[O-])ccc2O)c(=O)[nH]1,89.1µM,n,50.1µM,44.7µM,u
c1ccc(CN2CCC3(CCNCC3)CC2)cc1,x,x,x,n[12.7 µM],x
COc1ccc(CN2C(=O)NC(=O)/C(=C\c3cccc(OC)c3OC)C2=O)cc1,56.2µM,n,u,u,n
Nc1nc2c(s1)CCCCCCCCCC2,u,n,n,45µM,u
CCC(=NCCCN(CC)CC)c1c(O)n(C2CCCCC2)c(=O)[nH]c1=O,n,n,n,56µM,n
COc1ccc(NC(=O)C2C3CCC(O3)C2C(=O)O)c(OC)c1 (centres undefined),n,n,n,10µM,n
COc1ccc(NC(=O)N2CC[C@@]3(CCCN(C(=O)Oc4ccccc4)C3)C2)cc1,x,x,x,n[12.7 µM],x
O=C1NC(=O)N(Cc2ccccc2)C(=O)/C1=C/N1CCCc2ccccc21,u,n,u,7.9µM,n
COc1ccc(CN2C(=O)CC(=O)NC2=O)cc1,n,n,n,n,n
CCn1c(C)cc(/C=C2\C(=O)NC(=O)N(c3ccccc3C)C2=O)c1C,n,n,n,u,n
SMILES,JMJD2A Tudor,GLS inhibitor,BAZ2B inh,G9a inh,HP1b chromo inh
Cc1cc(C(=O)OCC(=O)Nc2ccc(F)cc2)c(C)n1C1CC1,n,n,n,n,n
COc1cccc(NC(=O)c2cccn(Cc3ccccc3C)c2=O)c1,n,n,n,n,n
Oc1ccc(O)c2c1C1(Cl)C(Cl)=C(Cl)C2(Cl)C1(Cl)Cl,u,n,x,x,n
CCOP(=O)(C1=C(O)C(=O)C(C(C)(C)C)=CC1=O)c1ccccc1 (centres undefined),n,n,n,56µM,n
Cc1ncc(CN2CCCC(C(=O)c3sccc3C)C2)s1 (centres undefined),n,n,n,x,n
COc1ccc(-c2oc(=O)n(C)c2-c2ccc(OC)cc2)cc1,u,n,31.6µM,n,n
CCN(CC)c1ccc(N=Cc2c(O)n(CCc3ccc(OC)c(OC)c3)c(=O)[nH]c2=O)cc1,n,n,n,7.1µM,n
